This is an account of results in the supplement of paper PMC10849652.

About 7,900 targets were measured; listed, in parts, are those with a hit and a random draw of the rest. About 0.6% of all pairs of compound and target were hits. A number with no mark means an inactive call.

Sequence of UniProt Q9UK97 (Q9UK97 whole entry, looked up): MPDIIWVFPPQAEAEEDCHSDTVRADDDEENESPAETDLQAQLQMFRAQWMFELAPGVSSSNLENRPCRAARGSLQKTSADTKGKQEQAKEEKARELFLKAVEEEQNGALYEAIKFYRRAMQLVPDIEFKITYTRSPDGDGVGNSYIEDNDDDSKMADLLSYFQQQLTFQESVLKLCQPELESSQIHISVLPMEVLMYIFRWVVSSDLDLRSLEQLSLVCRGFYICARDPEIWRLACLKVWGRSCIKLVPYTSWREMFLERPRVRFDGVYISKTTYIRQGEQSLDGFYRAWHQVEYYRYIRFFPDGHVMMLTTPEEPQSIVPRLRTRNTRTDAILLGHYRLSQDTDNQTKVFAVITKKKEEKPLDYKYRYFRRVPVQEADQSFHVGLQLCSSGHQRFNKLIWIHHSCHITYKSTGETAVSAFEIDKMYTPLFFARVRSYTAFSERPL
Sequence of UniProt Q01628 (Q01628 whole entry, looked up): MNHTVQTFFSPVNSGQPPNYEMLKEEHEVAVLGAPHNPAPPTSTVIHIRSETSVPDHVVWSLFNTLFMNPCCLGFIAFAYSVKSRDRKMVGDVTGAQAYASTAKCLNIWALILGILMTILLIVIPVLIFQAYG
Sequence of UniProt Q9NYQ8 (Q9NYQ8 whole entry, looked up): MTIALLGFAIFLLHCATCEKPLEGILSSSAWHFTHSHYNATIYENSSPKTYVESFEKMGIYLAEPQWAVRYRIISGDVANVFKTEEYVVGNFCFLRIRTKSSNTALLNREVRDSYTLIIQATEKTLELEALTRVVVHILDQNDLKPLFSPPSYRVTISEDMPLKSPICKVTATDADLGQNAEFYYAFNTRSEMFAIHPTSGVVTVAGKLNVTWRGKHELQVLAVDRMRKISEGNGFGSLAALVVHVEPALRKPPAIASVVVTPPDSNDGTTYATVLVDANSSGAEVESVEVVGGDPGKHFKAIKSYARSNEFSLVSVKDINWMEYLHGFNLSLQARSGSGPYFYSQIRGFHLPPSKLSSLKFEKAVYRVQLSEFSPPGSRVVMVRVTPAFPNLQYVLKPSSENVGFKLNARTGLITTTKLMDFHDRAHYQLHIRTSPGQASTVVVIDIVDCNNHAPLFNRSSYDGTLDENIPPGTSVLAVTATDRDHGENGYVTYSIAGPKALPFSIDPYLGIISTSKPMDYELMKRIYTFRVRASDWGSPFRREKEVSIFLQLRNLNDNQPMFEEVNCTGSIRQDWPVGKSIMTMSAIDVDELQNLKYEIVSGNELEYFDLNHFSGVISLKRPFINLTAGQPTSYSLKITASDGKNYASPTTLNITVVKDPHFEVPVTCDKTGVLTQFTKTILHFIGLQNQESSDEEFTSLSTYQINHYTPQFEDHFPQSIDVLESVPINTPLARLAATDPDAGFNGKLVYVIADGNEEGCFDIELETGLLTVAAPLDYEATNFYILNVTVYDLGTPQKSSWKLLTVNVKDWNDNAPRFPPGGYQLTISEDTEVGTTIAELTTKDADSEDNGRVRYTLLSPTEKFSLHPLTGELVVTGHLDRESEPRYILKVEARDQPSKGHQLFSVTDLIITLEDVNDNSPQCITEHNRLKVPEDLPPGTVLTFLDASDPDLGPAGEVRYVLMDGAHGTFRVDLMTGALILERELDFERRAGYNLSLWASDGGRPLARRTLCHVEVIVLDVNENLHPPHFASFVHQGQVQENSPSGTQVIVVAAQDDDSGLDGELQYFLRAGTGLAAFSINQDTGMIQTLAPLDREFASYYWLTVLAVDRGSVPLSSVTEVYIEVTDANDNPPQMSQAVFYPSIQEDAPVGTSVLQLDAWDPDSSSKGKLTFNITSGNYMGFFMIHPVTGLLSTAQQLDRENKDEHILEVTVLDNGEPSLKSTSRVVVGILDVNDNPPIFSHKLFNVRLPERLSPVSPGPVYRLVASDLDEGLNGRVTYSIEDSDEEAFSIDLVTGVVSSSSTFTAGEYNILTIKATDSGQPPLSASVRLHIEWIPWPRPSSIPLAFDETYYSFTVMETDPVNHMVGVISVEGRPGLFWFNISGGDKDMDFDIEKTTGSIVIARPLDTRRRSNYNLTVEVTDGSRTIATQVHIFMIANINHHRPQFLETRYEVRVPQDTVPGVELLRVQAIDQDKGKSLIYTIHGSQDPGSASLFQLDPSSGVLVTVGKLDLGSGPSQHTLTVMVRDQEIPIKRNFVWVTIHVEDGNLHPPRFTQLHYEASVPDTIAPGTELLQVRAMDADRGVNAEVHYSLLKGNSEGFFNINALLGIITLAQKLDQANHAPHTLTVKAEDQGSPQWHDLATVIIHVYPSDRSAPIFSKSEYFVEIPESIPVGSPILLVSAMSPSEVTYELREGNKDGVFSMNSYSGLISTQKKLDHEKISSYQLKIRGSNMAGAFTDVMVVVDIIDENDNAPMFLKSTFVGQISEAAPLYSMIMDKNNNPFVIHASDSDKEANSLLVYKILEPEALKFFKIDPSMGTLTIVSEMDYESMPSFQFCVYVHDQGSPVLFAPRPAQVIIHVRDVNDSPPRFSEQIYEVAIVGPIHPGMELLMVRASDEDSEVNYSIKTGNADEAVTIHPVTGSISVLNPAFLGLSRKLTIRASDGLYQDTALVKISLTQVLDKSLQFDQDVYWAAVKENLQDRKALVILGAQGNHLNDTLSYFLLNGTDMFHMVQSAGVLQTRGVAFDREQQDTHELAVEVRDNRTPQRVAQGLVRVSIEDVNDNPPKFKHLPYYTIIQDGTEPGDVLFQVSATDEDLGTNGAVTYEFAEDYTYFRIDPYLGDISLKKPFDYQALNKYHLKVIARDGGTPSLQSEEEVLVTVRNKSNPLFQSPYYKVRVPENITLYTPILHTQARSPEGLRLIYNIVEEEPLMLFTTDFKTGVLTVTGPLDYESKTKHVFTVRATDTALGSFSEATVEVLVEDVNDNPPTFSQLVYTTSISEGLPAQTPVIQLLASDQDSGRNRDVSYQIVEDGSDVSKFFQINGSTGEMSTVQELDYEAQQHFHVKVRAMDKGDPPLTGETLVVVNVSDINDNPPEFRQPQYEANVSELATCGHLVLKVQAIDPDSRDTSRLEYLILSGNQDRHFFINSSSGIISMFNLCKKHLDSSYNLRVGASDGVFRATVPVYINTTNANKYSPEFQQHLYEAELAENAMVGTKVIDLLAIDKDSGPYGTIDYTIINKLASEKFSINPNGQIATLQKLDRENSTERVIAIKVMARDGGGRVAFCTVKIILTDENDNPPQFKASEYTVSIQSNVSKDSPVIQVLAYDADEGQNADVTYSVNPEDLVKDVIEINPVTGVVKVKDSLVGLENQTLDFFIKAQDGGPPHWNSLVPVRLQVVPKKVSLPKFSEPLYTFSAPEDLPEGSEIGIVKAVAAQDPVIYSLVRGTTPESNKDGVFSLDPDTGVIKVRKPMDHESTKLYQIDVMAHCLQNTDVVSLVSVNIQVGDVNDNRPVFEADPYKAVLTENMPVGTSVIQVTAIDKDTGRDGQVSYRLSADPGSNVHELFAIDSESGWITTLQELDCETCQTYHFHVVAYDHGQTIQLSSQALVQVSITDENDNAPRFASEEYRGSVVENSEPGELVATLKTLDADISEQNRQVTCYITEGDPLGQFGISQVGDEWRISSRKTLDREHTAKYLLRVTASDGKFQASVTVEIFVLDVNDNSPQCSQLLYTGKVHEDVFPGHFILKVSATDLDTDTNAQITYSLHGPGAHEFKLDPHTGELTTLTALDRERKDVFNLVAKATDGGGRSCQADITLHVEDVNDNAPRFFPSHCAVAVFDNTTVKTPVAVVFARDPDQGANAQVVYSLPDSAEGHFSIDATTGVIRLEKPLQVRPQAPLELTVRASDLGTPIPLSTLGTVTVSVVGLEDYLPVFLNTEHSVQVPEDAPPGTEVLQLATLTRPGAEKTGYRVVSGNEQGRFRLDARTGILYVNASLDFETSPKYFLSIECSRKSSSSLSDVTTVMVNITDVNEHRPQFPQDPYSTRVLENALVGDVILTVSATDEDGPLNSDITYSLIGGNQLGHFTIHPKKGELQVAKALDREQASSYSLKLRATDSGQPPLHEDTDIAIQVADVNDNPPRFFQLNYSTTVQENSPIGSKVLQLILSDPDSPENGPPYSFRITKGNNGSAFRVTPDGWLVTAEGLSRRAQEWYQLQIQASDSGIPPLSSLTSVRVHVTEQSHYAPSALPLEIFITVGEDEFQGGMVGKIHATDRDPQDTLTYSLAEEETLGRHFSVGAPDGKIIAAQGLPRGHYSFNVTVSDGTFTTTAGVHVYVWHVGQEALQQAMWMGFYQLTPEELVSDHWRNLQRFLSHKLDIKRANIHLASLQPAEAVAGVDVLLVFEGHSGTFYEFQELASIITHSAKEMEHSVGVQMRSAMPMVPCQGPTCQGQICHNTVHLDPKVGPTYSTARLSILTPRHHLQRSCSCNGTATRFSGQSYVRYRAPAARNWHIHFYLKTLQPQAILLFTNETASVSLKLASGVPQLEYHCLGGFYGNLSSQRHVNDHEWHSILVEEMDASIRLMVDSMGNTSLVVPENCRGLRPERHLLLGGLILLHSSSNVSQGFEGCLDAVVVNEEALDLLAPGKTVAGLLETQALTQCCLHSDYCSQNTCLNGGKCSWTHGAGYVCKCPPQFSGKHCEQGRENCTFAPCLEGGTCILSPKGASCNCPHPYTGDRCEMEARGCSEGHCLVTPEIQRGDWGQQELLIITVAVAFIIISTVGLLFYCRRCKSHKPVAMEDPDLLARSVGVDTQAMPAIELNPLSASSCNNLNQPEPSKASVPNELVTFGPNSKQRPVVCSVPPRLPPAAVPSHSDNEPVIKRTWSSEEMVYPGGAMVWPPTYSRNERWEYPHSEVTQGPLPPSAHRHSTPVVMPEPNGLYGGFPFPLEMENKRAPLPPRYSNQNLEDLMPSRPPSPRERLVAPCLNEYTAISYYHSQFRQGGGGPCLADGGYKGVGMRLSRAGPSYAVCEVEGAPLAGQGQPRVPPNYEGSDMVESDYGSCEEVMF
Sequence of UniProt Q9Y324 (Q9Y324 whole entry, looked up): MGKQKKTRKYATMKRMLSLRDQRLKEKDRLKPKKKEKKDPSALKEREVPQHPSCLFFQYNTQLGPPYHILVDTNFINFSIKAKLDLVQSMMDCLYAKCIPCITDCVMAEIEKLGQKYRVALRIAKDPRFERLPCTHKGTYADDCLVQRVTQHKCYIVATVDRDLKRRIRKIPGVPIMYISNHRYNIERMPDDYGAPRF

Compound in one assay: Cc1cc(SCc2sc(-c3ccc(C(F)(F)F)cc3)nc2C)ccc1OCC(=O)O
Briefly: log2 fold change, soluble protein after heating vs DMSO (PISA); higher = thermal stabilisation; K562 cells, 10 uM, 30 min; active = over 0.2 and 3.5 SD of the protein, either way, in both replicates (recomputed). Summed up: (§1)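 For each measurement, 10 μM compound was applied for 30 min to K562 cells at 2×10^6 cells/mL. Aliquots were heated for 3 min across 48°C-58°C, pooled, and extracted in PBS with 0.5% NP-40 at 4°C; the supernatant after 21,000xg for 90 min was soluble protein. This was quantified by TMTpro 16plex LC-MS/MS with channel sums equalised, and thermal stability was reported relative to control samples from duplicates, on a log2 fold-change scale.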
With GBE1 (UniProt Q04446), the log2 fold change is 0.094.

For the target GOLGA8R (UniProt I6L899), the log2 fold change is -0.067.

Turning to HS1BP3 (UniProt Q53T59), the log2 fold change was -0.012.

As for ICMT (UniProt O60725), the log2 fold change was -0.107.

For IFITM3 (UniProt Q01628), the log2 fold change is -0.094.

Regarding FCHO1 (UniProt O14526), the log2 fold change was 0.109.

Consider H3-3A (UniProt P84243), for which the log2 fold change was 0.106.

For the target GNL3 (UniProt Q9BVP2), the log2 fold change is -0.053.

Consider GBA2 (UniProt Q9HCG7), for which the log2 fold change is 0.067.

Take FHOD1 (UniProt Q9Y613): the log2 fold change is 0.085.

On to FBXO9 (UniProt Q9UK97), for which the log2 fold change was 0.079.

Take HAUS4 (UniProt Q9H6D7): the log2 fold change was -0.195.

Take FCF1 (UniProt Q9Y324): the log2 fold change is 0.103.

Regarding GPD1 (UniProt P21695), the log2 fold change is -0.034.

Take GDE1 (UniProt Q9NZC3): the log2 fold change was -0.067.

On to GSTT1 (UniProt P30711), for which the log2 fold change is -0.061.

As for GID4 (UniProt Q8IVV7), the log2 fold change was 0.032.

On to HNRNPK isoform 3 (UniProt P61978), for which the log2 fold change was -0.037.

As to HNRNPUL1 (UniProt M0R247), the log2 fold change is -0.374.

Turning to IGF2 isoform 3 (UniProt P01344), the log2 fold change was 0.03.

Turning to IFNGR1 (UniProt P15260), the log2 fold change was -0.162.

Regarding HDAC10 (UniProt Q969S8), the log2 fold change is 0.042.

On to FAT2 (UniProt Q9NYQ8), for which the log2 fold change is 0.121.

In the case of GGA2 (UniProt Q9UJY4), the log2 fold change is 0.015.

Turning to GSE1 (UniProt Q14687), the log2 fold change was -0.046.

On to FYB1 isoform 3 (UniProt O15117), for which the log2 fold change is 0.067.

Compound in another assay: Cc1ccc(-n2nc(C(C)(C)C)cc2NC(=O)Nc2ccc(OCCN3CCOCC3)c3ccccc23)cc1 [doramapimod]
The description is as above. A digest of the protocol: as §1
For the target GBE1 (UniProt Q04446), the log2 fold change was -0.02.

Turning to GOLGA8R (UniProt I6L899), the log2 fold change is 0.108.

Turning to HS1BP3 (UniProt Q53T59), the log2 fold change was 0.089.

With ICMT (UniProt O60725), the log2 fold change was 0.01.

For HSPA8 (UniProt E9PN89), the log2 fold change is 0.

Consider GREB1 (UniProt Q4ZG55), for which the log2 fold change is -0.007.

In the case of IFITM3 (UniProt Q01628), the log2 fold change is 0.038.

For the target FCHO1 (UniProt O14526), the log2 fold change was -0.009.

As for GBA2 (UniProt Q9HCG7), the log2 fold change was 0.056.

Consider FHOD1 (UniProt Q9Y613), for which the log2 fold change is 0.235.

As for FBXO9 (UniProt Q9UK97), the log2 fold change was -0.081.

Regarding FMR1 (UniProt Q06787), the log2 fold change was -0.065.

Take IDH3A isoform 2 (UniProt P50213): the log2 fold change is 0.051.

Regarding FCF1 (UniProt Q9Y324), the log2 fold change is 0.244.

Take GDE1 (UniProt Q9NZC3): the log2 fold change was 0.074.

GSTT1 (UniProt P30711): the log2 fold change was -0.003.

Turning to GOLGA6B (UniProt A6NDN3), the log2 fold change was -0.139.

Regarding GPS2 (UniProt Q13227), the log2 fold change was 0.047.

In the case of HNRNPK isoform 3 (UniProt P61978), the log2 fold change was 0.05.

Turning to HNRNPUL1 (UniProt M0R247), the log2 fold change is -0.014.

Regarding IGF2 isoform 3 (UniProt P01344), the log2 fold change is -0.13.

Take FAT2 (UniProt Q9NYQ8): the log2 fold change was 0.006.

GGA2 (UniProt Q9UJY4): the log2 fold change is 0.009.

As to HSPA2 (UniProt P54652), the log2 fold change is -0.003.

Regarding FYB1 isoform 3 (UniProt O15117), the log2 fold change is 0.021.
